Measured values from the supplement of paper PMC8269313.

System: 4T1
Test: % inhibition of 4T1 cell number vs DMSO control; higher = stronger growth inhibition
Conditions: 1 µM, 3 days
In short: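 In 96-well imaging plates whose edge wells went unused, 3000 4T1-H2B-GFP mouse breast cancer cells per well were seeded in 2% FBS medium onto plastic, denuded lung matrix, mCAF1 fibroblast-derived matrix, Matrigel (15 μg/mL) or 0.2% gelatin. Sixteen hours on, kinase inhibitors went in at 1 μM final for 3 days before formalin fixation, DAPI staining and imaging on an INCell Analyzer 2200. Counting of GFP-positive nuclei gave cell numbers, from which percent inhibition relative to control was derived.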

[1] = substrate: lung fibroblast-derived matrix
[2] = substrate: mCAF1 fibroblast-derived matrix

| SMILES | % inhibition of 4T1 cell number (substrate: Matrigel) | % inhibition of 4T1 cell number (substrate: gelatin) | % inhibition of 4T1 cell number [1] | % inhibition of 4T1 cell number [2] | % inhibition of 4T1 cell number (substrate: plastic) |
| --- | --- | --- | --- | --- | --- |
| Cc1cc(C)c(/C=C2\C(=O)Nc3ccccc32)[nH]1 [VEGF Receptor 2 Kinase Inhibitor III] | 14.1% | 30.2% | -11.5% | -25% | 2.08% |
| O=C1C(Cl)=C(N2C(=O)CCC2=O)C(=O)c2ccccc21 [MEK Inhibitor II] | -30.5% | -13.5% | -5.8% | 50.2% | -66.5% |
| COc1nccc(-c2c(-c3ccc(F)cc3)ncn2C2CCC(O)CC2)n1 (stereo not given) | 46.2% | 34.2% | -8.71% | -18.3% | 19.8% |
| O=c1cc(N2CCOCC2)oc2c(-c3ccccc3)cccc12 | -14.7% | -77.3% | 28.2% | 17.4% | -56.8% |
| O=c1cc(N2CCNCC2)oc2c(-c3ccccc3)cccc12 | -14.2% | -6.29% | -1.5% | 6.84% | -42.8% |
| COc1ccc2c(c1)c(C1=C(c3c[nH]c4ccccc34)C(=O)NC1=O)cn2CCCN(C)C | -19.1% | -76.7% | -27.2% | 11.8% | -63.4% |
| CC[C@H](CO)Nc1nc(NCc2ccccc2O)c2ncn(C(C)C)c2n1 [Olomoucine II] | 13.3% | 23.4% | 19.8% | 13.3% | 23.7% |
| O=C1NC(=O)C(c2cn(CCCO)c3ncccc23)=C1c1cnccn1 [GSK-3b Inhibitor XI] | 26.7% | 30.4% | 0.393% | 15.6% | 44.6% |
| COc1ccc(COc2ccc(Cc3cnc(N)nc3N)cc2OC)cc1 [cFMS Receptor Tyrosine Kinase Inhibitor] | -15.7% | -87.3% | 2.62% | 11.3% | -59.7% |
| Cc1nc(-c2ccccc2)c(-c2ccncc2)o1 | 36.5% | 13.3% | 14.6% | -10.1% | 5.64% |
| NC(=O)Nc1cc(-c2ccccc2)sc1C(N)=O [IKK-2 Inhibitor XI] | 48% | 55% | 2.01% | 19.8% | 28.6% |
| O=C1Nc2ccc(Cl)cc2/C1=C/c1cc(Cl)c(O)c(Cl)c1 [PKR Inhibitor, Negative Control] | -11.8% | -80.4% | 86.7% | 8.78% | -63.2% |
